# From PubChem BioAssay (Tox21)
# Records with an inconclusive call do not appear. Entries that show only a call come without a potency. The source made the active and inactive calls. Unless noted, calls come from the whole dose curve; as a rule, active = well fitted curve in the direction sought with a large enough effect in the repeat runs; inconclusive = weak or mixed curves; inactive = no such curve, though single readings can be large; an effect the other way counts as inactive or inconclusive.
# Tests used:
# [1] = qHTS assay to identify small molecule antagonists of the thyroid receptor (TR) signaling pathway (AID 743065); note: nearly all actives have a fitted effect of over 55% in size; note: potency is the fitted concentration of half-maximal effect
# Method in brief: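 GH3.TRE-Luc rat pituitary cells (two TREs driving luciferase) were dosed with compound, then stimulated with 1 nM T3 (final) for 23.5 h at 37 C. ONE-Glo luminescence was the read-out, with CellTiter-Fluor fluorescence as the cytotoxicity counter-screen.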
# [2] = system: thyroid hormone receptor (rat, GH3 cells); assay: qHTS assay to identify small molecule agonists of the thyroid receptor (TR) signaling pathway (AID 743066; calls by dose curve)
# [3] = qHTS assay to identify small molecule antagonists of the estrogen receptor alpha (ER-alpha) signaling pathway - cell viability counter screen (AID 743074; calls by dose curve;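 note: HEK293 cells carrying ER-alpha-UAS-bla reporter stimulated with 17beta-estradiol; nearly all actives have a fitted effect of over 45% in size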)
# [4] = qHTS assay to identify small molecule antagonists of the estrogen receptor alpha (ER-alpha) signaling pathway using the BG1 cell line - cell viability counter screen (AID 743081);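 note: compound given together with 17beta-estradiol as the ER stimulus; series mostly up to about 70 µM; nearly all actives have a fitted effect of over 45% in size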
# Aromatase (Homo sapiens) = Aromatase (Homo sapiens) (UniProt P11511); assay: qHTS assay to identify aromatase inhibitors (AID 743083); note: series mostly up to about 70 µM; nearly all actives have a fitted effect of over 55% in size
# [5] = qHTS assay to identify aromatase inhibitors - cell viability counter screen (AID 743084);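 note: cells stimulated with testosterone during compound exposure; nearly all actives have a fitted effect of over 55% in size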
# [6] = molecular target: Aryl hydrocarbon receptor (Homo sapiens) (UniProt P35869); assay: qHTS assay to identify small molecule that activate the aryl hydrocarbon receptor (AhR) signaling pathway (AID 743085);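 note: HG2L7.5c1 human HepG2 liver cells with stably integrated DRE-driven firefly reporter; series mostly up to about 70 µM; nearly all actives have a fitted effect of over 15% in size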
# Method in brief: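 Stably transfected human liver carcinoma cells (HG2L7.5c1; 20 DRE-firefly luciferase) were incubated 5 h, dosed, and kept 24 h at 37C. Agonism was scored from increased luciferase luminescence.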
# [7] = qHTS assay to identify small molecule that activate the aryl hydrocarbon receptor (AhR) signaling pathway - cell viability counter screen (AID 743086); note: nearly all actives have a fitted effect of over 45% in size; note: potency is the fitted concentration of half-maximal effect
# Method in brief: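 HepG2-AhR-luc (HG2L7.5c1) cells, 4000/well, treated 24 h at 37 C with compound; viability measured as CellTiter-Fluor fluorescence after 30 min in the same wells as the luciferase read.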
# [8] = qHTS assay to identify small molecule antagonists of the peroxisome proliferator-activated receptor gamma (PPARg) signaling pathway - cell viability counter screen (AID 743194); conditions: Potency: co-treated with 50 nM rosiglitazone; note: nearly all actives have a fitted effect of over 55% in size
# Method in brief: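 Cytotoxicity counter screen in PPARg-bla HEK293H cells, same wells as reporter assay. Compounds plus 50 nM rosiglitazone (final) for 17 h at 37 C, then viability read by CellTiter-Glo luminescence.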
# [9] = qHTS assay for small molecule agonists of the antioxidant response element (ARE) signaling pathway (AID 743202; active = well fitted activation curve with a large enough effect in the signal ratio in the repeat runs, not every such curve was filed as active; the % refers to the signal ratio)
# Method in brief: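 ARE-bla HepG2 cells (beta-lactamase reporter under the antioxidant response element), plated 5 hours, then exposed to compounds 16 hours at 37 C. LiveBLAzer B/G FRET substrate added for 2 hours at room temperature; fluorescence intensity read.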
# [10] = qHTS assay for small molecule agonists of the antioxidant response element (ARE) signaling pathway - cell viability counter screen (AID 743203; calls by dose curve; note: nearly all actives have a fitted effect of over 55% in size)
# Method in brief: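 HepG2 cells carrying ARE-driven beta-lactamase; 2,000 cells/well; 5 hrs plating; compound pinned from DMSO; 16 hrs 37C/5% CO2; CellTiter-Glo added; 30 min RT; luminescence.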
# [11] = qHTS assay for small molecule activators of the heat shock response signaling pathway - cell viability counter screen (AID 743209); note: nearly all actives have a fitted effect of over 50% in size
# Method in brief: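 Luminescence from CellTiter-Glo, added after the beta-lactamase FRET read, gave the viability signal. Cells were HSE-bla HeLa treated with DMSO-dissolved compounds for 5 h at 37 C following overnight plating.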
# [12] = qHTS assay for small molecule activators of the heat shock response signaling pathway (AID 743210; active = well fitted activation curve with a large enough effect in the signal ratio in the repeat runs, with a control signal flat, not every such curve was filed as active; the % refers to the signal ratio; note: series mostly up to about 63 µM)
# Method in brief: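 HSE-bla HeLa cells (beta-lactamase reporter under heat shock response elements), plated overnight, then exposed to compounds 5 h at 37 C; LiveBLAzer B/G FRET substrate added, 2.5 h at room temperature, fluorescence intensity read.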
# [13] = molecular target: Peroxisome proliferator-activated receptor gamma (Homo sapiens) (UniProt P37231); assay: qHTS assay to identify small molecule antagonists of the peroxisome proliferator-activated receptor gamma (PPARg) signaling pathway (AID 743191; calls by dose curve; note: nearly all actives have a fitted effect of over 30% in size; note: potency is the fitted concentration of half-maximal effect)
# Method in brief: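 GeneBLAzer PPARg UAS-bla HEK293H cells, 5 h post-plating, exposed to compounds 17 h at 37C. LiveBLAzer B/G FRET substrate added for 1 h at room temperature; beta-lactamase reporter read by fluorescence intensity.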
# [14] = molecular target: Estrogen receptor (Homo sapiens) (UniProt P03372); assay: qHTS assay to identify small molecule antagonists of the estrogen receptor alpha (ER-alpha) signaling pathway (AID 743069; active = well fitted curve in the direction sought with a large enough effect in the signal ratio in the repeat runs, not every such curve was filed as active; the % refers to the signal ratio)
# Method in brief: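 HEK293 ER-alpha-UAS-bla GripTite cells, held overnight in 2% charcoal-stripped FBS, 5,000 cells/well, preincubated 4 h, then compound plus 17beta-estradiol for 18 h at 37C. Beta-lactamase read by LiveBLAzer B/G FRET substrate, 2 h at room temperature.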
# [15] = molecular target: Estrogen receptor (Homo sapiens) (UniProt P03372); assay: qHTS assay to identify small molecule agonists of the estrogen receptor alpha (ER-alpha) signaling pathway (AID 743075; calls by dose curve)
# [16] = molecular target: Estrogen receptor (Homo sapiens) (UniProt P03372); assay: qHTS assay to identify small molecule agonists of the estrogen receptor alpha (ER-alpha) signaling pathway using the BG1 cell line (AID 743079); note: nearly all actives have a fitted effect of over 20% in size; note: potency is the fitted concentration of half-maximal effect
# [17] = molecular target: Peroxisome proliferator-activated receptor gamma (Homo sapiens) (UniProt P37231); assay: qHTS assay to identify small molecule agonists of the peroxisome proliferator-activated receptor gamma (PPARg) signaling pathway (AID 743094; active = well fitted activation curve with a large enough effect in the signal ratio in the repeat runs, not every such curve was filed as active; the % refers to the signal ratio)
# Method in brief: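 Beta-lactamase FRET fluorescence was the read-out after a 1 h room-temperature substrate step, following 17 h compound treatment at 37C of HEK293H cells expressing a UAS-driven bla reporter responsive to PPARg.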
# [18] = qHTS assay to identify small molecule antagonists of the thyroid receptor (TR) signaling pathway - cell viability counter screen (AID 743064); note: nearly all actives have a fitted effect of over 50% in size
# Method in brief: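 CellTiter-Fluor readout, 30 min at 37 °C/5% CO2, following 23.5 h incubation of GH3.TRE-Luc cells with test compound and 1 nM T3 (final).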
# [19] = qHTS assay to identify small molecule antagonists of the estrogen receptor alpha (ER-alpha) signaling pathway using the BG1 cell line (AID 743080; calls by dose curve;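 note: BG1 cells stimulated with 17beta-estradiol alongside compound; series mostly up to about 70 µM; nearly all actives have a fitted effect of over 25% in size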)
# Method in brief: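 BG1-Luc-4E2 cells (endogenous full-length ER-alpha, 4xERE luciferase) hormone-starved 5 days in charcoal-stripped FBS, plated 4,000/well for 24 h, then compound plus 17beta-estradiol for 21.5 h at 37 C; ONE-Glo luminescence read.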
# Aryl hydrocarbon receptor (Homo sapiens), sequence (P35869 whole entry, looked up): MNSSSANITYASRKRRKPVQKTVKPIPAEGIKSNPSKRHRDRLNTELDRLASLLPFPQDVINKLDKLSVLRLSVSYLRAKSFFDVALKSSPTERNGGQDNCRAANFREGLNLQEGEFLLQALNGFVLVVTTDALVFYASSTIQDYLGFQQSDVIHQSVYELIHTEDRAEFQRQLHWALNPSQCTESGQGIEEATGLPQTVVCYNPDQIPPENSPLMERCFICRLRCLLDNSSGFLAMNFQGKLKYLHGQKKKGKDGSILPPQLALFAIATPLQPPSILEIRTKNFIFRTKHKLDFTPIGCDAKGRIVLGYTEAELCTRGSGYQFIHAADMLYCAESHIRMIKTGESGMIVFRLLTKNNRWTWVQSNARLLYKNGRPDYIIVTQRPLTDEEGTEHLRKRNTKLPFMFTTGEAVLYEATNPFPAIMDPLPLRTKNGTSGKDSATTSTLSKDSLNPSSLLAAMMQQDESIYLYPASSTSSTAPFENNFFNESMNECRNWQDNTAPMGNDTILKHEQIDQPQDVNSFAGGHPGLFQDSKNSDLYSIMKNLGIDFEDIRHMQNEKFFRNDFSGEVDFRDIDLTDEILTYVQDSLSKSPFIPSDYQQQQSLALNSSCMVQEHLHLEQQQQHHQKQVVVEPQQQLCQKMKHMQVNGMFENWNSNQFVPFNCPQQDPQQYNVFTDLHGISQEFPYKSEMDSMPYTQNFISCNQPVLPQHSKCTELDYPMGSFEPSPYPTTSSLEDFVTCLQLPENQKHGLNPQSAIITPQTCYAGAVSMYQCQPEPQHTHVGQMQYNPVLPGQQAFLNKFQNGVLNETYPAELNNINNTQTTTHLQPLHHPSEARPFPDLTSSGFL
# Aromatase (Homo sapiens), sequence (P11511 whole entry, looked up): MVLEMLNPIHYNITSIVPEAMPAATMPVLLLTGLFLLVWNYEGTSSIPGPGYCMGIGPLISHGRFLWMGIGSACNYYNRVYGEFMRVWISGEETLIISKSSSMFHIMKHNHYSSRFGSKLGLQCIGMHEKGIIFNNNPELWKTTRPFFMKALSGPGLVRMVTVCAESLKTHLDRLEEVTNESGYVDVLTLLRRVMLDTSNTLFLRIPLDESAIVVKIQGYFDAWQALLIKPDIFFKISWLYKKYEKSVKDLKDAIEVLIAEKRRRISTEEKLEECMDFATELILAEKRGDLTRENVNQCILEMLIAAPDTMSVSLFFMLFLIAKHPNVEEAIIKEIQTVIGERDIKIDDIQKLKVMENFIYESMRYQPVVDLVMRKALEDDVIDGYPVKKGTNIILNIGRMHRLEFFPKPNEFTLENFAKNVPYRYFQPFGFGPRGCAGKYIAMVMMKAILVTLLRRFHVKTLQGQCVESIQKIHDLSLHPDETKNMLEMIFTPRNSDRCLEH
# Peroxisome proliferator-activated receptor gamma (Homo sapiens), sequence (P37231 whole entry, looked up): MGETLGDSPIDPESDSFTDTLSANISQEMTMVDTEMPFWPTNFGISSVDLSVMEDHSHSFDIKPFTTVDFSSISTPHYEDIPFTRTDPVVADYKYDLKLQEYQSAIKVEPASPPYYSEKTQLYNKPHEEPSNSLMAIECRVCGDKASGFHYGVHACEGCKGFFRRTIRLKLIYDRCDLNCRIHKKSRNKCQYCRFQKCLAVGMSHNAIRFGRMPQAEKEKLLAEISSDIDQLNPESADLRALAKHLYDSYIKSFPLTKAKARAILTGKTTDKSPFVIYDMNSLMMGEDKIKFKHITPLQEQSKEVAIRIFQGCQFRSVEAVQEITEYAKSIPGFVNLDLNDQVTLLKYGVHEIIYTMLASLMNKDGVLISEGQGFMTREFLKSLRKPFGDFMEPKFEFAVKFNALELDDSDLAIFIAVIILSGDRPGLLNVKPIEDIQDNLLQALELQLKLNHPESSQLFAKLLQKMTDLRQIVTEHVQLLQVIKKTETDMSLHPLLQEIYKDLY
# Estrogen receptor (Homo sapiens), sequence (P03372 whole entry, looked up): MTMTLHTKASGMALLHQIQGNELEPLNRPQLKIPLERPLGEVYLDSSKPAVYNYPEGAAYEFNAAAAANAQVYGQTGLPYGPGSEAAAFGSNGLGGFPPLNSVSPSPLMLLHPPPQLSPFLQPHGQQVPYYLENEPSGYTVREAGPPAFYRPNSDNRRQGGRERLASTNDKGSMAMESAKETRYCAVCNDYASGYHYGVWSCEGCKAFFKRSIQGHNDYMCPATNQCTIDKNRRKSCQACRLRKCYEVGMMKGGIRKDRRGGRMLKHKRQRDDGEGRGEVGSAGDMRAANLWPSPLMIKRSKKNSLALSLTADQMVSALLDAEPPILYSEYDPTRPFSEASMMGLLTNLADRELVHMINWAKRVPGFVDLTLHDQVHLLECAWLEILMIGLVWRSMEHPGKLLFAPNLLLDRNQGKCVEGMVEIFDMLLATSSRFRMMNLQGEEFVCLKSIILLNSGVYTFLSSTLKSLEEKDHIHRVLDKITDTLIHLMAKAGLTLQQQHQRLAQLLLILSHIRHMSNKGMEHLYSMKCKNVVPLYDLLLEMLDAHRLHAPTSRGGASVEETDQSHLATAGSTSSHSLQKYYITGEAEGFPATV
SMILES,Potency [1],Potency [2],Potency [3],Potency [4],Potency (Aromatase (Homo sapiens)),Potency [5],Potency [6],Potency [7],Potency [8],Potency [9],Potency [10],Potency [11],Potency [12],Potency [13],Potency [14],Potency [15],Potency [16],Potency [17],Potency [18],Potency [19]
C=CC(C)(CCC=C(C)C)OC(=O)c1ccccc1N (stereo unspecified),inactive,inactive,inactive,inactive,inactive,inactive,inactive,inactive,inactive,inactive,inactive,inactive,inactive,–,–,–,–,–,–,–
CCC(=O)O[C@@H]1C=C2CCC3C(CCC4(C)C3CC[C@@H]4OC(=O)CC)C2CC1 (stereo partly specified),–,–,–,–,–,–,–,–,inactive,–,inactive,inactive,inactive,inactive,–,–,–,–,–,–
Nc1ccccc1C(=O)OCC(O)CO (stereo unspecified),–,–,–,–,–,–,–,–,inactive,inactive,inactive,inactive,inactive,–,–,–,–,–,–,–
CC(Cc1ccccc1)NCc1ccccc1Cl (stereo unspecified),inactive,inactive,inactive,inactive,inactive,inactive,–,inactive,inactive,–,inactive,inactive,inactive,inactive,inactive,inactive,26.6 µM (active),inactive,–,–
CC(Oc1cccc(Cl)c1)C(=O)O (stereo unspecified),inactive,inactive,inactive,inactive,inactive,inactive,inactive,–,inactive,inactive,inactive,inactive,inactive,inactive,–,–,–,inactive,–,–
C=CC(=O)OCC,inactive,inactive,inactive,inactive,inactive,inactive,inactive,inactive,inactive,inactive,inactive,inactive,inactive,–,inactive,inactive,inactive,inactive,–,–
CC(=O)NNc1ccccc1,4.82 µM (active),inactive,inactive,inactive,inactive,inactive,inactive,inactive,inactive,inactive,inactive,inactive,–,–,–,–,–,–,–,–
C[N+]1(CCF)[C@@H]2CC[C@H]1CC(OC(=O)C(O)(c1ccccc1)c1ccccc1)C2 (stereo partly specified),inactive,inactive,–,inactive,inactive,inactive,inactive,inactive,inactive,inactive,inactive,inactive,inactive,inactive,–,–,15 µM (active),inactive,–,–
CCC(C)(C)O,inactive,inactive,inactive,inactive,inactive,inactive,inactive,inactive,inactive,inactive,inactive,inactive,inactive,inactive,inactive,inactive,inactive,inactive,–,–
CC(Oc1cc(Cl)c(Cl)cc1Cl)C(=O)O (stereo unspecified),–,–,inactive,inactive,inactive,inactive,inactive,inactive,inactive,–,inactive,inactive,inactive,–,inactive,inactive,inactive,–,–,–
C#CC(O)(C=CCl)CC (stereo unspecified),–,–,–,–,–,–,–,–,inactive,inactive,inactive,inactive,inactive,inactive,–,–,–,–,–,–
O=C(NC(=O)c1cc(F)c(F)cc1Cl)Nc1cc(F)ccc1N1CCC(C(=O)O)CC1,–,–,inactive,inactive,inactive,inactive,inactive,inactive,–,inactive,inactive,inactive,inactive,1.9 µM (active),–,inactive,inactive,–,inactive,inactive
NCCc1cc(O)c(O)cc1O,–,inactive,inactive,inactive,inactive,inactive,inactive,inactive,inactive,–,inactive,inactive,inactive,inactive,inactive,inactive,inactive,inactive,–,inactive
COC(=O)Cc1ccccc1,–,–,inactive,inactive,inactive,inactive,inactive,inactive,–,inactive,inactive,inactive,inactive,–,inactive,inactive,inactive,inactive,inactive,–
O=C(N/N=C/c1ccc([N+](=O)[O-])o1)c1cc([N+](=O)[O-])cc([N+](=O)[O-])c1O,inactive,inactive,inactive,–,inactive,–,–,29.8 µM (active),inactive,–,inactive,inactive,inactive,inactive,–,–,–,inactive,–,–
COc1cc(CC#N)cc(OC)c1OC,–,–,–,–,–,–,–,–,inactive,–,inactive,inactive,inactive,–,–,–,–,–,–,–
CCOC(C(=O)OCCN(C)C)(c1ccccc1)c1ccccc1,–,–,–,–,–,–,–,–,inactive,inactive,inactive,inactive,inactive,inactive,–,–,–,–,–,–
CCOC(=O)c1cncn1C(C)c1ccccc1 (stereo unspecified),inactive,inactive,inactive,inactive,inactive,inactive,inactive,inactive,inactive,–,inactive,inactive,inactive,inactive,inactive,inactive,inactive,inactive,–,inactive
CC(C)(C)NCC(O)c1cc(Cl)c(N)c(C(F)(F)F)c1 (stereo unspecified),inactive,inactive,inactive,–,inactive,–,inactive,–,inactive,inactive,inactive,inactive,inactive,inactive,inactive,inactive,inactive,inactive,–,inactive
O=S(=O)(c1ccccc1)c1ccccc1,inactive,inactive,inactive,inactive,inactive,inactive,inactive,inactive,inactive,inactive,inactive,inactive,inactive,inactive,–,–,–,inactive,–,–
CC(C)C1(C)N=C(c2ncccc2C(=O)O)NC1=O (stereo unspecified),inactive,inactive,inactive,inactive,inactive,inactive,inactive,inactive,inactive,–,inactive,inactive,inactive,inactive,–,inactive,inactive,inactive,–,–
CCCN(CCC)C(=O)Cc1c(-c2ccc(Cl)cc2)nc2ccc(Cl)cn12,–,inactive,inactive,inactive,inactive,inactive,–,inactive,inactive,–,inactive,inactive,inactive,–,–,inactive,inactive,inactive,–,inactive
CCOc1cccc(C2(N3CCN(c4ccccc4)CC3)CCC(C)CC2)c1 (stereo unspecified),inactive,inactive,–,inactive,inactive,inactive,–,inactive,inactive,inactive,inactive,inactive,–,inactive,inactive,inactive,inactive,inactive,–,–
CC(CC(C(N)=O)(c1ccccc1)c1ccccc1)N(C)C (stereo unspecified),–,–,–,–,–,–,–,–,inactive,–,inactive,inactive,inactive,inactive,–,–,–,–,–,–
